Compound activity (PubChem)
ANO1 block: TMEM16A chloride channel inhibitors, primary screen, cell-based, HTS. AID 588511, 2011. HEK293 TMEM16A/YFP iodide influx fluorescence, ionomycin. Anoctamin-1 (Mus musculus), Q8BHY3. actives 1.2% (n = 310,000). normalized B-score (activity score, 25-100; higher = stronger inhibition) at 10 µM;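 active = ratio plate-corrected score three or more library SD toward inhibition, starting fluorescence score within five deviations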;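 note: score derived from kinetic fluorescence span divided by baseline fluorescence per well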
CHT inh: inhibitors of human choline transporter CHT | CHT-expressing cells, membrane potential dye, choline response; stronger effect = lower value | B-score at 10 µM | actives 0.86% (n = 310,000) | AID 488975, 2010;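 active = B-score over 3 SD under the library average, and starting fluorescence ratio not unusually high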;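 note: choline stimulus applied at its EC90 after an EC20 pre-addition; B-score computed on integrated fluorescence ratio after choline addition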
Target sequence (Q9GZV3 whole entry, looked up): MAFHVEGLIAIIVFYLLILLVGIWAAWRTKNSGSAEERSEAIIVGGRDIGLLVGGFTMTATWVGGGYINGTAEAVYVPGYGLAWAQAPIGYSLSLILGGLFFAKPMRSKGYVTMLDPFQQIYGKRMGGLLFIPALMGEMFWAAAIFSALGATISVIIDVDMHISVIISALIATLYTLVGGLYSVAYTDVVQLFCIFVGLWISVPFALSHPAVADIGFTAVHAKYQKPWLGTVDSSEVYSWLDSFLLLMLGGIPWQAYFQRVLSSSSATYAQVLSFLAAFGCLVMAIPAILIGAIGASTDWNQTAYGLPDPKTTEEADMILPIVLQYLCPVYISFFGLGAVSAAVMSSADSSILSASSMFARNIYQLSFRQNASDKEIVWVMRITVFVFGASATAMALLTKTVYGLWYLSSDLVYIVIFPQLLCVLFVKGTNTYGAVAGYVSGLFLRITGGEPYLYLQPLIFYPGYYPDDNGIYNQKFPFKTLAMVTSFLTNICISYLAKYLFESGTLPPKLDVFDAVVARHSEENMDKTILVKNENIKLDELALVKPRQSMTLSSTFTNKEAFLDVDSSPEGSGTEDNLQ
ANO1 activ: TMEM16A chloride channel activators or potentiators, primary screen, cell-based, HTS | AID 623877, 2012 | actives 0.3% (n = 340,000) | HEK293 TMEM16A/YFP-H148Q/I152L, iodide quench fluorescence; stronger effect = lower value | Anoctamin-1 (Mus musculus), Q8BHY3 | B-score at 10 µM;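 active = fluorescence-ratio B-score plate-corrected deviation score at least 3 library SD below zero, with starting fluorescence score within 5 deviations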;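 note: channel opened by trigger with iodide after compound preincubation; score built on the fluorescence ratio of max minus min over baseline; more negative score means more quench and so TMEM16A activation or potentiation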
CHT allo act: CHT positive allosteric modulators, primary screen, cell-based, membrane potential dye, choline EC20; High affinity choline transporter 1 (Homo sapiens), Q9GZV3; CHT-expressing cells; stronger effect = higher value; LV-AA mutant CHT in HEK293 cells; B-score at 10 µM; actives 0.49% (n = 310,000); AID 488977, 2010;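 active = initial fluorescence not abnormally high and integrated response B-score, plate-corrected, over 3 SD above library mean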
TMEM16A reconf: TMEM16A chloride channel inhibitors, confirmation, cell-based, re-confirmation; actives 39% (n = 2,300); inhibition, % at 10 µM; shares compounds with ANO1 block; HEK293 TMEM16A/YFP-H148Q, iodide quench fluorescence; ionomycin added to raise cell calcium;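 active = mean duplicate percent inhibition, scaled so buffer wells are 0 and the reference blocker 100, over three buffer SD above buffer mean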
TMEM16A Ca cntr: calcium mobilization in TMEM16A/YFP HEK293 cells, confirmation, counter-screen for TMEM16A inhibitor project. AID 652231, 2013. Fluo4 calcium mobilization. shares compounds with ANO1 block. calcium response (% of ionomycin), % at 10 µM. actives 2% (n = 2,300);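 active = duplicate-averaged calcium signal over 20% of the ionomycin maximum, relative to buffer baseline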;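 note: each well's signal is peak minus trough fluorescence divided by its pre-addition baseline; 0% = buffer wells and 100% = ionomycin wells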
Parental YFP cnt: iodide YFP quench changes in parental YFP-HEK293, counter-screen for TMEM16A inhibitor project, cell-based | shares compounds with ANO1 block | ionomycin | YFP ratio F(max-min)/F0 at 10 µM | 2,300 tested, under 10 active | AID 652233, 2013;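 active = yellow fluorescent protein signal ratio exceeding the buffer control mean by over 5 SD of those controls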;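 note: ratio is mean of duplicate wells from kinetic YFP trace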
ClC-1 inh: ClC-1 chloride channel inhibition, selectivity assay for TMEM16A inhibitor project, cell-based, voltage-dependent ClC-1 | shares compounds with ANO1 block | CHO ClC-1-YFP, iodide influx fluorescence quench; iodide control reads 0, buffer control 100 | ratio percent, % at 10 µM | 2,300 tested, under 10 active | AID 652236, 2013;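 active = duplicate-mean ratio percent above the mean of iodide-only control wells, which defines zero, plus 5 of their SD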;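 note: higher percent means stronger block of ClC-1 iodide influx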
* hit, by the source's call; i = inactive; / = not tested or not shown. Only some compounds are listed: those with a hit (about 2.3% of all), similar ones and a draw of the others.

SMILES	ANO1 block	CHT inh	ANO1 activ	CHT allo act	TMEM16A reconf	TMEM16A Ca cntr	Parental YFP cnt	ClC-1 inh
O=[N+]([O-])c1ccc(N2CCCCCC2)c2nonc12	i	i	i	i	/	/	/	/
CCN(CC)c1ccc(N=Cc2c(O)n(-c3ccccc3)c(=O)[nH]c2=O)cc1	i	i	i	i	i	i	-0.926	-13.0
O=c1[nH]c(=S)n(C2CCCCC2)c(O)c1/C=N/N1CCOCC1	i	i	i	i	/	/	/	/
CCOc1ccc(-n2c(O)c(C=Nc3ccc(NC(C)=O)cc3)c(=O)[nH]c2=O)cc1	i	i	i	i	/	/	/	/
Oc1c(Cl)c(Cl)c(Cl)c(Cl)c1Cl	100*	i	i	i	17.0%*	i	-0.748	-20.0
CC(=O)c1cn(Cc2ccccc2C#N)c2ccccc12	25*	i	i	i	i	i	-0.98	-20.0
O=C(c1ccc(C(F)(F)F)cc1)C1CCCN(Cc2ccncc2)C1 (stereo unspecified)	25*	i	i	i	i	i	-1.08	-10.5
O=C(Nc1ccc(C(F)(F)F)cc1)c1cccn(Cc2ccc3c(c2)OC(F)(F)O3)c1=O	25*	i	i	i	i	i	-0.994	-11.5
CC(C)[N+](C)(CCC(C(N)=O)(c1ccccc1)c1ccccc1)C(C)C	i	i	i	i	/	/	/	/
C/C(Cl)=C/CC1(CN2CCCC2=O)C(=O)NC(=O)NC1=O	i	i	i	i	/	/	/	/
